Screening data deposited in PubChem BioAssay by National Center for Advancing Translational Sciences (NCATS).
A selection: hits, their analogues and other compounds. The true share with any hit is near 10%.
SW480 rereplic: inducers of DNA re-replication in SW480 colon cancer cells. AID 624297. hit rate 1.8% among 340,000. Potency, µM (titrated, usually from 46.1 µM), for inactives: top-dose re-replication activation, most hits filed as activators. SW480 DNA re-replication, Hoechst DNA content imaging, 48 h; further: % of control where 0% means no effect; nearly all actives have a fitted effect of over 55% in size
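250 cells/well; 23 nL cpd via pin tool; 48 hr, 37 C, 5% CO2; Hoechst 40 min; imager read of total nuclear intensity, ex 405/em 500-530 nm.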
RORgamma inh: blocks mouse ROR gamma transcriptional activity; P51450; Drosophila S2 Gal4-RORgamma UAS-luciferase reporter, 20 h; Potency, µM (titrated, usually from 53.6 µM), inactives show at the highest dose activity change, negative = inhibition, hits mostly inhibitors; hit rate 5.4% among 310,000; AID 2551; further: on the % scale 0 is the no-effect control and ±100 the full control effect; nearly all actives have a fitted effect of over 60% in size
Target sequence (P51450 whole entry, looked up, the tested form may be a part): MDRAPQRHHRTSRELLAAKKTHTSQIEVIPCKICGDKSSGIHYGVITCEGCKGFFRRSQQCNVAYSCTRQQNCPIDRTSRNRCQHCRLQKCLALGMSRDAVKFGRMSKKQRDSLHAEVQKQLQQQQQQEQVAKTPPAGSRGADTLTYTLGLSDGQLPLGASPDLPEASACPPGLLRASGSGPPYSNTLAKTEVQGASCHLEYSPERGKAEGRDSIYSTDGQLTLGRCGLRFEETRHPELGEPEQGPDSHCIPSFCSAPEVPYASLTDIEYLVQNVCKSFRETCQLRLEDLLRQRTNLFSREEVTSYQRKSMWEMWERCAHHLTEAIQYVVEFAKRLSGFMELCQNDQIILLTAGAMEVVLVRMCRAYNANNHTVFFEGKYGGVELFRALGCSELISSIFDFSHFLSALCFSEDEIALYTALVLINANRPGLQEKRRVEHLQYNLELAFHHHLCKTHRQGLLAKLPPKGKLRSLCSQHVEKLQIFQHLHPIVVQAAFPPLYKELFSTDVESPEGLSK
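ROR gamma transcriptional activity was tracked as Gal4-UAS luciferase output in stably transfected Drosophila Schneider cells, with compound added 1 hr before 700 uM copper sulfate induction and a 20 hr ambient-temperature incubation.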
MCF10A rereplic: DNA re-replication induction in MCF 10a cells. Potency, µM (titrated, usually from 46.1 µM), inactives show at the top dose activity, positive = re-replication, actives largely listed as activators. MCF 10A DNA re-replication, Hoechst nuclear intensity, 48 h. hit rate 2.9% among 350,000; further: % of control where 0% means no effect; nearly all actives have a fitted effect of over 50% in size
Gal4-VP16 FLuc: counter-screen for ROR gamma inhibitors: Gal4-VP16 reporter | Drosophila S2 Gal4-VP16 UAS-luciferase, luminescence, 20 h | Potency, µM (titrated, usually from 53.6 µM), for the others: at the highest dose activity, negative = inhibition, usual class: inhibitors | hit rate 3.5% among 310,000;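 further: Gal4-VP16 expression switched on by copper sulfate through the metallothionein promoter; on the % scale 0 is the no-effect control and ±100 the full control effect; nearly all actives have a fitted effect of over 50% in size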
ELG1 DNA repair: inhibitors of ELG1-dependent DNA repair in HEK293T cells | HEK293T ELG1-luciferase reporter, luminescence, 16 h; DNA damage induced by 5-fluorouridine | Potency, µM (highest dose often 46.1 µM), for inactives: at the highest dose activity change, negative = inhibition, most hits filed as inhibitors | hit rate 2.3% among 330,000 | AID 504467; further: on the % scale 0 is the no-effect control and ±100 the full control effect; nearly all actives have a fitted effect of over 55% in size
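In this reporter screen, reduction of luminescence relative to DMSO vehicle indicated activity. Compounds and 5-fluorouridine were added together to 2,000 cells per well, incubated for 16 hr at 37 °C, then developed with ONE-Glo.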
Active calls of the source: *; ? = inconclusive; · = no result shown; [ ] = remark or other dose. The call rests on the fitted dose curve; in most records, active means well fitted curve in the direction sought with a large enough effect; inconclusive means small, poorly fitted or top-dose-only effect, or another doubt; inactive means no such curve, though single readings can be large; an effect the other way counts as inactive or inconclusive. Potency means the concentration at half of the fitted maximal effect.

SMILES | SW480 rereplic | RORgamma inh | MCF10A rereplic | Gal4-VP16 FLuc | ELG1 DNA repair
Cc1ccc(C(=O)N/C(=C/c2ccc(C(C)C)cc2)C(=O)NCCCN2CCOCC2)cc1 | 4.8% | -10.6% | -2.7% | -1.0% | 2.5%
COc1cc(Nc2c3ccccc3nc3ccccc23)cc(OC)c1OC | 23.1µM* | -10.1% | ? | ? | -27.2%
COc1ccccc1NC(=O)CN(Cc1ccco1)C(=O)c1cncc(Br)c1 | -14.8% | 2.2% | 2.1% | 0.3% | -11.8%
Cc1ccc(-c2ocnc2C(=O)Nc2ccccc2C(=O)N2CCCC2)cc1 | 0.8% | -9.2% | ? | -5.8% | ?
C[C@H]1COC(=O)[C@H](Cc2ccc(F)cc2)C/C=C\C[C@@H](CC(=O)N(CCO)Cc2ccccc2)C(=O)N1 | -12.7% | · | 9.5% | · | -17.5%
CC(=O)NS(=O)(=O)c1ccc(NC(=O)c2ccc3c(c2)NC(=O)CS3)cc1 | -8.7% | · | -13.0% | · | 11.5%
COc1cc(C(=O)c2cocc2C(=O)c2ccc3c(c2)OCO3)cc(OC)c1OC | 1.84µM* | -14.1% | ? | 5.4% | ?
C/C(=N\Nc1nc2ccccc2[nH]1)c1cc2ccccc2o1 | -1.0% | 4.47µM* | ? | 3.55µM* | ?
N#CCSc1n[nH]c2nc3c(c(=O)n12)C1(CCCCC1)Cc1ccccc1-3 | ? | 34.2% | 16.4µM* | 7.8% | ?
CCOC(=O)C(=O)Nc1cc(C)nn1-c1nc2ccccc2[nH]1 | -3.0% | -34.2% | -5.1% | -8.3% | ?
Cc1cc(N/N=C/c2ccc(Cl)cc2)nc(NCc2ccccc2)n1 | ? | ? | ? | ? | -16.8%
COc1cc2c3nnc(-c4ccc(F)cc4)c-3cn(Cc3ccc(F)cc3)c2cc1OC | ? | ? | 18.4µM* | 4.7% | ?
Clc1ccccc1-c1nn2c(-c3ccncc3)nnc2s1 | -1.6% | 0.2%[0.365 µM] | -1.3% | · | 10.3µM*
Cc1ccc2nc3c(cc2c1)c(NC(=O)C(C)(C)C)nn3CC(C)C | ? | 1.8% | 2.91µM* | -10.1% | ?
NC(=O)c1ccc(/C(N)=N/S(=O)(=O)c2cc(C(F)(F)F)cc(C(F)(F)F)c2)cc1 | 2.0% | 10.9% | ? | -2.3% | -19.3%
Cc1cc(NC(=O)c2cc3cccc([N+](=O)[O-])c3[nH]2)ccc1F | -3.5% | 34.6% | -0.1% | 1.3% | ?
CCOC(=O)c1c(-c2cccs2)csc1NC(=O)C(C)(C)C | -4.1% | -6.7% | 13µM* | -13.1% | ?
Cc1cc(NC(=O)CC#N)n(-c2nc3ccccc3[nH]2)n1 | ? | ? | 17.9% | ? | 11.6µM*
COC(=O)c1cc(S(=O)(=O)Nc2cccc(-c3cnco3)c2)oc1C | -20.3% | 5.2% | -2.4% | 0.8% | -10.7%
CC(/C=C/c1ccccc1)=N\NC(=O)c1ccncc1 | -5.6% | 7.08µM* | -2.7% | 11.2µM* | 17.1%
CC1(C)[C@@H](O)CC[C@]2(C)C3C(O)C=C4[C@H]5C[C@@](C)(CO)CC[C@]5(C)CC[C@]4(C)[C@]3(C)CC[C@@H]12 (some centres undefined) | -3.7% | -14.9% | 13µM* | 3.8% | 19.7%
Cc1cccc(N(C)S(=O)(=O)c2ccc3c(c2)C(C)(C)C(=O)N3C)c1 | 6.9% | -19.5% | 0.2% | -9.8% | 3.3%
O=S(=O)(c1cccs1)N1CCN(CC(O)COc2cccc(Br)c2)CC1 (centres undefined) | ? | 25.2% | 14.0% | 8.3% | 20.6µM*
CCCOC(=O)c1ccc(Cl)c(NC(=O)c2cccnc2)c1 | · | 0.6% | · | -1.0% | 0.4%
C/C(=N\N=C1/NC(=O)C(C)S1)c1ccco1 (centres undefined) | -12.4% | 11.2µM* | -1.6% | -17.8% | -9.3%
SMILES | SW480 rereplic | RORgamma inh | MCF10A rereplic | Gal4-VP16 FLuc | ELG1 DNA repair
COc1ccc(C(=O)NC(C)c2csc(C)n2)cc1OC1CCN(C(C)=O)CC1 (centres undefined) | -14.9% | -20.2% | -0.2% | -0.9% | -2.7%
O=[N+]([O-])c1ccccc1OCC(O)CNC1CCCC1 (centres undefined) | -2.4% | -10.4% | -1.6% | 8.1% | 2.0%
COc1cc(OC)cc(C(=O)NNC(=O)CCC(=O)c2cc(C)sc2C)c1 | -4.1% | · | -0.8% | · | -1.3%
Cc1cccnc1NC(=O)C1CCN(S(=O)(=O)c2c(C)noc2/C=C/c2ccco2)CC1 | 2.6% | 28.4% | -4.8% | -1.5% | -23.0%
O=C(Nc1nc(-c2ccccn2)cs1)C1CCCC1 | 3.7% | 8.91µM* | -1.9% | ? | ?
C/C(=N\Nc1ccc(Cl)c(C(=O)O)c1)c1ccc(Br)s1 | -14.2% | 0.7% | ? | 3.4% | 27.0%
O=C(O)C/C(=C\c1cc2c(cc1Br)OCO2)c1nc2ccccc2s1 | ? | -10.3% | 13.6% | 6.6% | ?
Cc1csc(NC(=O)c2cnc3ccccc3n2)n1 | -6.5% | 11.2µM* | 8.2% | ? | ?
CC(c1ccccn1)N(Cc1ccco1)C(=S)Nc1cccc(F)c1 (centres undefined) | 1.6% | 12.6µM* | -11.8% | ? | ?
Cc1cccc(/C(N)=N/OC(=O)c2ccc3c(c2)OCO3)c1 | -6.9% | 10µM* | -6.7% | ? | ?
Nc1c(-c2ccccn2)cnn1-c1nc(-c2ccc(F)cc2)cs1 | 7.1% | 5.01µM* | ? | -13.8% | 20.4%
CCCCc1nc2cc(C(=O)N(C)C3CCOCC3)ccc2o1 | 1.2% | -12.1% | 0.1% | 3.4% | ?
CC(=O)c1cc2c(cc1NC(=O)c1ccccc1C)OCO2 | · | -1.3% | · | -14.7%[10 µM] | 11.0%
CCOC(=O)c1c(-c2ccc(-c3ccccc3)cc2)csc1NC(=O)c1cccc(N2C(=O)CCC2=O)c1 | -3.9% | 27.0% | 14.7% | -5.9% | 7.31µM*
Cc1cc(NC(=O)COC(=O)CNS(=O)(=O)c2c(F)cc(F)cc2Br)no1 | -0.2% | · | 0.1% | · | ?
CCNC(=O)n1nccc1C(C)Oc1ccc(Cl)cc1 (centres undefined) | -6.2% | 18.7% | -1.7% | 0.4% | 1.6%
Cc1cc(=O)oc2cc(Oc3ccc([N+](=O)[O-])cc3[N+](=O)[O-])ccc12 | -36.4% | 11.2µM* | ? | -79.5% | ?
O=C1OCCC1Sc1nnc(-c2ccc3c(c2)OCO3)o1 (centres undefined) | 3.7% | 10µM* | ? | ? | 9.1%
O=C(Nc1ccc(F)cc1F)c1cc(Cl)sc1Cl | -3.5% | 34.4% | -12.5% | ? | ?
Cc1cccc(NC(=O)CN2C(=O)S/C(=C\c3ccccn3)C2=O)c1 | ? | -13.9% | ? | -2.8% | ?
COc1ccc(N2CCN(C(=O)COC(=O)c3ccco3)CC2)cc1 | -2.4% | -0.3% | -2.4% | -8.2% | ?
CCCCCCn1c(-c2cccs2)n[nH]c1=S | 1.2% | 2µM* | 2.7% | ? | -4.9%
O=C(CCc1ccc(Oc2cc([N+](=O)[O-])cc([N+](=O)[O-])c2)cc1)N1CCCCCC1 | -0.2% | -33.3% | ? | ? | ?
Cc1cccc2cc(/C=N/NC(=O)c3ccccc3O)c(Cl)nc12 | · | 10µM* | 7.31µM* | ? | 23.1µM*
COc1ccc2[nH]c(C(=O)NCc3ccccc3)c(C)c2c1 | 6.6% | 13.4% | 1.3% | -6.8% | 0.5%
